Measurements taken from ChEMBL document CHEMBL4513216, “Probing the Open Global Health Chemical Diversity Library for Multistage-Active Starting Points for Next-Generation Antimalarials” (ACS Infect Dis, 2020).
The whole screen tested about 65,000 compounds, of which about 2,100 (3.2%) showed an effect of 50% or more. The median lay at about -52%. What follows is part of a selection rich in strong results, with near analogues and random picks from the rest.

Tested on: Plasmodium falciparum
Experiment: Screen against P. falciparum Asexual Blood Stage (ABS), at 5uM
Type: functional, Dd2
Details: tested at 5 uM

| SMILES | INHIBITION [%] |
| --- | --- |
| CN(C)C(=O)[C@@H]1C[C@@H]2CCN(Cc3ccncc3)C[C@@H]2O1 | -19.3 |
| COCC(C)NC(=O)c1cn(C(C)(C)C)c2ncccc12 (stereo unspecified) | -120 |
| CNC(=O)c1cn(C(C)(C)C)c2ncccc12 | -148 |
| COc1ccc(CN2C[C@H]3CCC[C@@H](CN(C)C4CC4)[C@H]3C2)cn1 | 78.2 |
| O=C(c1ccco1)N1CC2(CCNCC2)c2cc(Cl)ccc21 | 76.1 |
| CC(C)[C@@H]1CN(C(=O)C2(c3ccccc3)CCN(C)CC2)C[C@H]1N(C)C | 83.7 |
| Cc1c(C2SCC(=O)Nc3c2cnn3C(C)(C)C)cnn1C (stereo unspecified) | -41.3 |
| Cc1cccc(CO[C@@H]2CC[C@H]3[C@H]2OCCN3Cc2nccs2)n1 | -43.3 |
| COc1cccc(Cn2cc(C3=CCN(CC(=O)N(C)C)CC3)cn2)c1 | -27.6 |
| CC(=O)N1CCC2(CC1)c1ncc(-c3cccnc3)n1CCN2C | -45.5 |
| Nc1cnc(-c2cccc3c2CCNC3)cn1 | -39.4 |
| Cc1cc(S(=O)(=O)N2C[C@H](C3CC3)[C@@H](N)C2)c(C)s1 | 86.1 |
| COCCN1CCN(Cc2cccnc2)[C@H]2CS(=O)(=O)C[C@H]21 | -9.43 |
| CN1CCN(CC(NCc2ccc(F)c(F)c2)c2ccccc2)CC1 (stereo unspecified) | 83.8 |
| CC(Cn1cccn1)NCC(=O)N(C)Cc1ccsc1 (stereo unspecified) | -27.7 |
| O=C1CSC(c2ccsc2)c2sccc2N1 (stereo unspecified) | -15.7 |
| COc1cccc(CNC(C)Cn2cccn2)c1OC (stereo unspecified) | -22.3 |
| CSC1(CNC(=O)NC(C)Cc2cccc(F)c2)CCOCC1 (stereo unspecified) | -25.5 |
| CNS(=O)(=O)CC(=O)NC(C)Cc1ccccc1Br (stereo unspecified) | -184 |
| Fc1cnc(N2C[C@H]3CN(Cc4cccc(F)c4)C[C@H]3C2)nc1 | 21.5 |
| CC(C)C(NC(=O)c1ccccc1)C(=O)N1CCC2(CC1)OCCO2 (stereo unspecified) | -37.3 |
| c1cncc(OC[C@]23COC[C@H]2CN(C2CCOCC2)C3)c1 | -10.4 |

| SMILES | INHIBITION [%] |
| --- | --- |
| Cc1cc(CN2CC[C@H]3C[C@@H](c4nc(C5CC5)cs4)O[C@@H]3C2)no1 | 6.98 |
| N#Cc1cccnc1NCCNC(=O)N1CCN2CCCCC2C1 (stereo unspecified) | -90.5 |
| CCCN1CCN(C(=O)Cc2nc(-c3ccco3)oc2C)CC1 | -36.9 |
| CC(C)(C)C(=O)NCCNCc1ccc(Cl)c2cccnc12 | 77.7 |
| COc1ccc(CN2C[C@H]3C[C@H](CN(C)C)O[C@H]3C2)cc1 | 79.6 |
| Cc1cc(CN2CCO[C@H]3[C@H](OCc4csc(C)n4)CC[C@@H]32)no1 | -73.3 |
| Cc1noc(C)c1CN(Cc1cccnc1)C1CN2CCC1CC2 (stereo unspecified) | -110 |
| c1cc(COC[C@]23COC[C@H]2CN(CC2CCC2)C3)ccn1 | -81.5 |
| CC(C)c1cc(C(=O)N2CCCC3(CCNC3)C2)no1 (stereo unspecified) | -75.8 |
| COc1ccc(NC(=O)CCN2CC=C(c3cnn(C)c3)CC2)c(C)c1 | -33.1 |
| Cc1cc(F)ccc1N1CCC(N2C[C@@H](CN(C)C)[C@@H](CO)C2)CC1 | 92.6 |
| COc1ccc(CN(Cc2ccccn2)Cc2cncn2C)cc1 | 70.1 |
| Cc1nnc([C@H]2CC[C@@H]3[C@@H](CCN3Cc3c(C)noc3C)O2)o1 | -1.83 |
| Cc1nc(C(=O)N[C@H]2COC[C@@H]2N2CCCCC2)cs1 | -260 |
| Cn1cnc(S(=O)(=O)N2C[C@H]3CN(Cc4cccnc4)C[C@H]3C2)c1 | -85.8 |
| Cc1cc(CN2C[C@@H]3COC[C@]3(CN(C)C)C2)no1 | -59 |
| CN1CCN(c2ncc(CNCCCc3cccc(F)c3)cn2)CC1 | 71.5 |
| c1ccc(COC[C@H]2CC[C@H]3[C@H](CCN3Cc3cccs3)O2)nc1 | -43.6 |
| CNC(=O)c1ccc2c(c1)C1(CCN(CC3CC3)CC1)C(=O)N2 | -44.8 |
| CCc1ccc2nc(NCCCN(CCO)CCO)cc(C)c2c1 | 83.4 |
| CCC(CN1CCCC1)NC(=O)C1(c2cccc(F)c2)CC1 (stereo unspecified) | 84.7 |
| CC(Cn1ccnc1)NCc1n[nH]c2c1CCC2 (stereo unspecified) | -33 |

| SMILES | INHIBITION [%] |
| --- | --- |
| COc1ccc(C(C)NCc2ccsc2)cc1Cn1cccn1 (stereo unspecified) | 73.1 |
| O=C(Cc1cccs1)N1C[C@@H]2OCCN(CC3CCCO3)[C@@H]2C1 (stereo partly specified) | -87.1 |
| O=C(CCN1CCCC(CO)(CC2CC2)C1)NCc1cccc(Cl)c1 (stereo unspecified) | 80 |
| CC(C)C[C@H](N)COc1cccc(F)c1Oc1ccccc1 | 70.9 |
| CCN(CC1CN(Cc2nc(C3CC3)no2)CCO1)c1cccnn1 (stereo unspecified) | 73.3 |
| Cc1nnc(NC(=O)CN2CCCC(c3ccn[nH]3)C2)s1 (stereo unspecified) | 85.8 |
| COCCN1CCN(c2cc(OC)ncn2)Cc2ccc(C)nc21 | -102 |
| CNC(=O)[C@@]12CCO[C@@H]1CCN(Cc1c(C)noc1C)C2 | -74.2 |
| CNC(=O)CN1CCO[C@H]2CN(C(=O)c3ccncc3F)C[C@H]21 | -74.6 |
| Cc1ncc(CNCCO)c2cc(C(=O)c3ccc(Br)cc3)oc12 | 89.3 |
| CC(c1cccc(O)c1)N(C)S(=O)(=O)c1cccnc1 (stereo unspecified) | 71.4 |
| Cc1noc(C)c1CN1CCO[C@H]2CN(CC3CC3)C[C@H]21 | 26.3 |
| CC(Cn1ccnc1)NS(=O)(=O)c1ccc(C#N)c(Cl)c1 (stereo unspecified) | -24.8 |
| NCC1Cc2cc(Cl)cc(-c3cncc(C(=O)N4CCCCC4)n3)c2O1 (stereo unspecified) | 76 |
| CCOc1cc(CNCCCn2ccnc2)cc(Cl)c1OCC | 77.3 |
| CC(NCC1CCN(CCO)CC1)c1cccc(Cl)c1 (stereo unspecified) | 84.8 |
| COc1ccc(CNC(=O)C2=NN(c3ccc(C)cc3)C(=O)CN2)cc1 | 75 |
| O=C(COc1ccc(Cl)cc1Cl)N1CCCSCC1CN1CCOCC1 (stereo unspecified) | -30 |
| CCc1ccccc1OCCNCCc1c[nH]cn1 | 71.2 |
| Cc1cccc(CN2C[C@@H]3COC[C@]3(COc3cccnc3)C2)n1 | -77.5 |
| Cc1csc(C2CCCCN2C(=O)c2cc(C(C)C)[nH]n2)n1 (stereo unspecified) | 76.4 |
| CCC(C)(C)n1nnnc1C(c1cccs1)N1CCc2ccccc2C1 (stereo unspecified) | 73.9 |

| SMILES | INHIBITION [%] |
| --- | --- |
| COCCO[C@H]1COCCN(C2CCN(C)CC2)C1 | -110 |
| CNC(=O)[C@H]1C[C@@H]2CN(Cc3cccnc3OC)C[C@@H]2N1C(C)=O | 38.2 |
| CN1CCC(C2CCN(Cc3cccc(-n4cccn4)c3)CC2)C1 (stereo unspecified) | 85.7 |
| CC(C)N(C)Cc1cncc2c1CCN(CC1CC1)C2 | -87.9 |
| CC(C)n1ccc2c(C(=O)NC3CN4CCC3CC4)cccc21 (stereo unspecified) | -67.1 |
| Cc1cccnc1CC(C)NC1Cc2ccccc2C1 (stereo unspecified) | 89.2 |
| CNC(=O)c1ccc2c(c1)C1(CCN(C(C)C)CC1)C(=O)N2 | -45.1 |
| C[C@@H]1CN(C2CCOC2)C[C@]12CCN(Cc1cccnc1)C2=O (stereo partly specified) | -45.9 |
| Cc1nc2c(c(NCc3cc4ccccc4s3)n1)CCNCC2 | 89.2 |
| O=C(Nc1ccccc1)[C@H]1CN2CCC1C[C@@H]2Cn1cc(CO)nn1 (stereo partly specified) | -50.4 |
| CC(C)CN1CCCC1c1ccc(C(=O)Nc2cccnc2)s1 (stereo unspecified) | 87.5 |
| c1nc(N2CCOCC2)nc2c1COCC21CCN(CC2CC2)C1 (stereo unspecified) | -12.1 |
| COc1cccc(CNC(C)C)c1OCc1ccc(C)cc1 | 73.7 |
| O=C1OCCC1N1CCN(C(=O)Cc2ccccc2Cl)CC1 (stereo unspecified) | -47.5 |
| NC(CC1CCCCC1)c1ccccc1 (stereo unspecified) | 55.4 |
| Cc1nc(Nc2ccc(Cl)cn2)sc1C(=O)NCCCN1CCCCC1 | 81.4 |
| CCCN1C(=O)C2(CCCCC2)NC1c1cn(C)c(=O)n(C)c1=O (stereo unspecified) | -5.44 |
| Cc1cc(CN2CC[C@H]3C[C@H](c4nccs4)O[C@@H]3C2)no1 | -108 |
| c1ccc(CO[C@@H]2C[C@H]3CN(c4ncccn4)CCN3C2)cc1 | -95.6 |
| COc1ccccc1C1(NCc2c(C)nc3c(C)cccn23)CCCC1 | 89.2 |
| Cc1nn(-c2ccc(C(=O)O)cc2)c2c1C(c1cccs1)SCC(=O)N2 (stereo unspecified) | -57.4 |
| COc1cc(CNCCNC(=O)c2ccc(O)cc2)ccc1SC | 26.9 |

| SMILES | INHIBITION [%] |
| --- | --- |
| CN1CCN(c2ccnc3c(F)cc(Br)cc23)CC1 | 0.83 |
| Clc1cc(CN2CCCN3CCCC3C2)c2ncccc2c1 (stereo unspecified) | 89.5 |
| Cc1noc(C)c1CN1CC[C@H]2OCC[C@@]2(C(=O)N2CCCC2)C1 | -28.8 |
| c1csc(CN2CC[C@H]3C[C@H](c4ccncn4)O[C@@H]3C2)c1 | -71.5 |
| Cc1cc(C(=O)N2CCC3(CCN3Cc3ccc(F)cc3)C2)no1 (stereo unspecified) | 4.88 |
| CCc1noc(CC)c1CC(=O)N1CCCC(N2CCCCC2)C1 (stereo unspecified) | -22.8 |
| c1ccc(CN2CC[C@H]3[C@H]2CCN3c2ncccn2)nc1 | -84.3 |
| CC(C)C(NC(=O)c1ccco1)C(=O)N1CCC2(CC1)OCCO2 (stereo unspecified) | -80.1 |
| O=C(N[C@@H]1CN[C@H]2CCCO[C@H]21)c1cnccn1 | -120 |
| CC1(c2ccccc2)CCCN(Cc2cncn2C2CCCC2)C1 (stereo unspecified) | 91 |
| Cc1cc(N(C)C)nc(C2CCCNC2)n1 (stereo unspecified) | -54.7 |
| Cc1ccccc1C1(C(=O)NCCN2CCCC(C)C2)CCOCC1 (stereo unspecified) | 88.1 |
| CCC(CC)C(=O)N1CCOC2(CNC2)C1 | -94.6 |
| O=C1NCC[C@]12CN(Cc1cccnc1)C[C@H]2c1ccccc1 | -11.5 |
| CC(Cn1cccn1)NCc1nc(-c2ccco2)no1 (stereo unspecified) | -82 |
| Cc1ncc(CN2C[C@H]3CC(OCc4ccccc4)C[C@H]3C2)cn1 (stereo partly specified) | -74.6 |
| Cc1ccc2[nH]c(-c3cn(C4CCNCC4)nn3)nc2c1C | 85.5 |
| NC(=O)CN1CCC(Nc2ccnc3ccc(Cl)cc23)CC1 | 94.4 |
